Screening data deposited in PubChem BioAssay by National Center for Advancing Translational Sciences (NCATS).
In the library only some 2.4% were active in any assay of this set; here they are far more common.
aSyn rescue = alpha-synuclein toxicity inhibition in yeast; Yeast expressing alpha-synuclein, growth rescue, BacTiter-Glo, 24 h; Potency, µM (series often up to 46.1 µM), actives largely listed as activators; 0.14% of 370,000 active; further: nearly all actives have a fitted effect of over 65% in size
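Galactose-induced alpha-syn yeast (OD600=0.02, raffinose-pregrown) + pinned cpd, 24 hr, 30 deg C; growth by BacTiter-Glo luminescence. Growth restoration scores as activation.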
Abeta yeast res = A-beta toxicity reversal in yeast; yeast expressing A-beta42, growth rescue, OD600, 48 h; response scale: 0% DMSO, 100% iron-clioquinol control; Potency, µM (series often up to 46.1 µM), most hits filed as activators; 0.063% of 410,000 active; AID 1347071; further: nearly all actives have a fitted effect of over 55% in size
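Yeast growth medium received pinned compounds, then yeast cells expressing toxic A-beta were added; plates incubated at 30 C for 48 hr. Growth read as absorbance at 600 nm, normalized to DMSO and equimolar FeCl3 plus clioquinol controls.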
Mito fusion act = inhibitors of mitochondrial division or activators of mitochondrial fusion; 0.23% of 320,000 active; AID 485298; Potency, µM (doses to about 46.1 µM), actives largely listed as activators; S. cerevisiae fusion-defective mutant growth rescue, CellTiterGlo 48 h; further: nearly all actives have a fitted effect of over 45% in size
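Yeast fusion mutant, YPEG (non-fermentable carbon), compound, 48 h at 37C non-permissive; CellTiterGlo added, 10 min RT, luminescence read. Rescued growth = division inhibition.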
FUS yeast rescue = suppressors of FUS proteinopathy in yeast; AID 1347120; S. cerevisiae FUS-expressing, growth rescue, OD600, 24 h; Potency, µM (titrated, usually from 76.6 µM), most hits filed as activators; 0.24% of 390,000 active; further: nearly all actives have a fitted effect of over 55% in size
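Read-out: OD at 600 nm after 24hr at 30C, reporting rescue of FUS-induced yeast toxicity. Cells at OD 0.005 in galactose (2%) minimal medium; compounds tested in a dilution series; CP55940 titration from 92uM final as control.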
TDP-43 yeast inh = rescues yeast growth from TDP-43 toxicity; 1.8% of 410,000 active; TDP-43 expressing yeast growth rescue, BacTiter-Glo, 24 h; Potency, µM (doses to about 46.1 µM), usual class: activators; AID 652104; further: nearly all actives have a fitted effect of over 50% in size
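In this qHTS, compounds that restore growth of yeast expressing TDP-43 appear as activators. Cells (OD600=0.02, galactose medium, raffinose-pregrown) are incubated with compound 24 hr at 30 deg C and growth is quantified by BacTiter-Glo.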
A-T KAP1 phos = candidate therapy for ataxia-telangiectasia; F2112 A-T fibroblasts, KAP-1 phosphorylation AlphaLISA; neocarzinostatin DNA damage 30 min before lysis; Potency, µM (highest dose often 57.5 µM), actives largely listed as activators; 0.19% of 320,000 active; AID 485349; further: nearly all actives have a fitted effect of over 45% in size
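hTERT-immortalized A-T patient fibroblasts (F2112), 500 cells/well in OPTI-MEM, 1% FBS, got compounds for 60 min, then NCS for 30 min at 37C. Lysates were then assayed for phospho-KAP-1 by AlphaLISA (anti-pKAP1 donor, anti-KAP1 acceptor beads), 6 hr at 25C.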
A number is an active result. The call rests on the fitted dose curve; in most records, active means well fitted curve in the direction sought with a large enough effect; inconclusive means small, poorly fitted or top-dose-only effect, or another doubt; inactive means no such curve, though single readings can be large; an effect the other way counts as inactive or inconclusive.

Results for CSc1ccc(/C=C/C(=O)OCC(=O)NC(C)C)cc1 ?
aSyn rescue: inactive; Abeta yeast res: inactive; Mito fusion act: inactive; FUS yeast rescue: inactive; TDP-43 yeast inh: inconclusive; A-T KAP1 phos: inactive

How did COc1ccc(Cc2c(-c3ccco3)nc3ccc(Cl)cn23)c(C)c1 do in these assays?
aSyn rescue: inactive; Abeta yeast res: inactive; FUS yeast rescue: inactive; TDP-43 yeast inh: 22µM

What do the screens show for `COc1ccc(CN(C)CC(=O)Nc2cc3oc4ccccc4c3cc2OC)c(OC)c1`?
aSyn rescue: inactive; Abeta yeast res: inactive; Mito fusion act: inconclusive; TDP-43 yeast inh: inactive; A-T KAP1 phos: inactive

Results for CCCc1cc(=O)oc2c(C)c3occ(C)c3cc12 ?
aSyn rescue: inactive; Abeta yeast res: inactive; Mito fusion act: 10µM; FUS yeast rescue: inactive; TDP-43 yeast inh: inactive; A-T KAP1 phos: inactive

How did Cc1ccc(C2(C)CC(C)(C)N(C(=O)CSc3nnc(C)s3)c3ccccc32)cc1 (stereo not drawn) do in these assays?
aSyn rescue: inactive; Abeta yeast res: inactive; Mito fusion act: inconclusive; FUS yeast rescue: inactive; TDP-43 yeast inh: inconclusive; A-T KAP1 phos: inactive

Results for OC(c1ccc(F)c(F)c1)c1nc(-c2cnc3ccccc3c2)cs1 (stereo not drawn) ?
aSyn rescue: inactive; Abeta yeast res: inactive; FUS yeast rescue: inactive; TDP-43 yeast inh: 22.4µM

How did O=C(Nc1ccccc1)N1N=C(c2cccs2)CC1c1cccs1 (stereo not drawn) do in these assays?
aSyn rescue: inconclusive; Abeta yeast res: inactive; Mito fusion act: 11µM; TDP-43 yeast inh: inactive; A-T KAP1 phos: inactive

How did Clc1cccc(CNc2ncnc3c2nc2n3CCCC2)c1 do in these assays?
Abeta yeast res: inconclusive; FUS yeast rescue: inactive; TDP-43 yeast inh: 13µM

Results for O=C(O)c1cc2ccccc2[nH]1 ?
aSyn rescue: inactive; Abeta yeast res: inactive; FUS yeast rescue: inactive; TDP-43 yeast inh: inactive

How did Cc1ccc(S(=O)(=O)n2nccc2-c2c(-c3ccccc3)noc2C)cc1 do in these assays?
aSyn rescue: inactive; Abeta yeast res: inactive; Mito fusion act: inactive; FUS yeast rescue: inactive; TDP-43 yeast inh: inactive; A-T KAP1 phos: inactive

How did Cc1ccc2nc(-c3ccc(NC(=O)CSc4nnc(-c5cc(C)[nH]n5)n4N)cc3)sc2c1 do in these assays?
FUS yeast rescue: inactive

How did Cc1cc2c(cc1NS(=O)(=O)c1ccc(NC(=O)CC(C)C)cc1)n(C)c(=O)c(=O)n2C do in these assays?
Abeta yeast res: inactive; FUS yeast rescue: inactive; TDP-43 yeast inh: inactive

What do the screens show for `OC(c1ccc(F)c(F)c1)c1nc(-c2ccccc2)cs1` (stereo not drawn)?
aSyn rescue: inactive; Abeta yeast res: inactive; FUS yeast rescue: inactive; TDP-43 yeast inh: 14.1µM

How did CCOC(=O)C1CCN(S(=O)(=O)c2cc(-c3cc(C)no3)ccc2C)CC1 do in these assays?
Abeta yeast res: inactive; FUS yeast rescue: inactive; TDP-43 yeast inh: inactive

How did CCN1C(=O)[C@H]2[C@@H](c3ccc(-c4cccc(Cl)c4)cc3)N[C@@](C)(C(=O)OC)[C@H]2C1=O do in these assays?
aSyn rescue: inconclusive; Abeta yeast res: inactive; Mito fusion act: 22.4µM; FUS yeast rescue: inconclusive; TDP-43 yeast inh: inactive; A-T KAP1 phos: inconclusive

Results for CCN(CC)C(=O)[C@H]1C[C@H](CC(=O)NCC23CC4CC(CC(C4)C2)C3)C(=O)N2CCc3c([nH]c4ccc(Cl)cc34)[C@]12C ?
aSyn rescue: inconclusive; Abeta yeast res: inactive; FUS yeast rescue: inactive; TDP-43 yeast inh: 20µM; A-T KAP1 phos: inactive

Results for C(=C\c1nc(-c2ccccc2)no1)/c1ccccc1 ?
aSyn rescue: inactive; Abeta yeast res: inactive; Mito fusion act: inactive; FUS yeast rescue: inactive; TDP-43 yeast inh: inactive; A-T KAP1 phos: inactive

How did Cc1ccc(NC(=O)COC(=O)c2cc(Cl)ccc2[N+](=O)[O-])c(C)c1 do in these assays?
aSyn rescue: inactive; Abeta yeast res: inactive; Mito fusion act: inactive; TDP-43 yeast inh: inactive; A-T KAP1 phos: inactive

How did COc1ccccc1N1CCN(S(=O)(=O)c2cc(C(=O)Nc3ccc(Oc4ccccc4)cc3)ccc2F)CC1 do in these assays?
Abeta yeast res: inactive; FUS yeast rescue: inactive; TDP-43 yeast inh: inactive

Results for NS(=O)(=O)c1ccc(N=Nc2ccc(O)c3ncccc23)cc1 ?
aSyn rescue: inactive; Abeta yeast res: inactive; Mito fusion act: inactive; FUS yeast rescue: inactive; TDP-43 yeast inh: inconclusive; A-T KAP1 phos: inconclusive

How did O=c1ccc2c(OCCCCc3ccccc3)c3ccoc3cc2o1 do in these assays?
aSyn rescue: inactive; Mito fusion act: 5.17µM

What do the screens show for `CCc1ccc(NC(=O)c2sc(-n3nc(C)c(CCC(C)C)c3C)nc2C)cc1`?
Abeta yeast res: inactive; FUS yeast rescue: inactive; TDP-43 yeast inh: inactive

Results for CC(C)N(C(=O)Cn1cc(S(=O)(=O)Cc2ccc(Br)cc2)c2ccccc21)C(C)C ?
Abeta yeast res: inactive; FUS yeast rescue: inactive; TDP-43 yeast inh: inactive

How did N#C/C(=C/c1ccc(N2CCCCCC2)o1)c1ccc(Cl)cc1 do in these assays?
aSyn rescue: inactive; Abeta yeast res: inactive; Mito fusion act: inactive; FUS yeast rescue: 22.4µM; TDP-43 yeast inh: inactive

What do the screens show for `CSc1ccc(CNC(=O)C2CCN(c3nnc(-n4cccc4CNc4ccc(C)cc4)s3)CC2)cc1`?
Abeta yeast res: inactive; FUS yeast rescue: 35.5µM; TDP-43 yeast inh: inactive

How did CNC(=S)N/N=C/c1ccc2c(c1)OCCO2 do in these assays?
aSyn rescue: inactive; Abeta yeast res: inactive; Mito fusion act: inactive; FUS yeast rescue: inactive; TDP-43 yeast inh: inactive; A-T KAP1 phos: 3.55µM

How did O=C(COC(=O)/C=C/c1ccc(Cl)cc1)NC1CCCCCC1 do in these assays?
aSyn rescue: inactive; Abeta yeast res: inactive; Mito fusion act: inactive; FUS yeast rescue: inactive; TDP-43 yeast inh: inactive; A-T KAP1 phos: inactive

How did COc1cc(C=O)ccc1OCc1ccccc1Br do in these assays?
aSyn rescue: inactive; Abeta yeast res: inactive; Mito fusion act: inactive; TDP-43 yeast inh: 11µM; A-T KAP1 phos: inactive

How did O=C(c1ccncc1)N(c1ccc2oc3c(c2c1)CCCC3)S(=O)(=O)c1ccc(F)cc1 do in these assays?
aSyn rescue: inactive; Abeta yeast res: inactive; Mito fusion act: 18µM; FUS yeast rescue: inactive; TDP-43 yeast inh: inconclusive; A-T KAP1 phos: inactive

What do the screens show for `COc1ccc(OC)c(S(=O)(=O)N2CCCCC2C(=O)N2CCN(CCO)CC2)c1` (stereo not drawn)?
FUS yeast rescue: inactive

What do the screens show for `O=C(OCc1csc(-c2ccccc2)n1)c1ccc(O)cc1`?
aSyn rescue: inactive; Abeta yeast res: inactive; Mito fusion act: inactive; FUS yeast rescue: inactive; TDP-43 yeast inh: 10µM; A-T KAP1 phos: inactive
